Assay outcomes as filed in PubChem.
This excerpt belongs to a sample that is enriched for hits.
ERK EGF inh: qHTS Assay for Inhibitors of the ERK Signaling Pathway using a Homogeneous Screening Assay; Stimulation with EGF | Potency, µM (doses to about 11.5 µM), without a hit: top-dose activity change, negative = inhibition, actives largely listed as inhibitors | HEK293-V1b, EGF-stimulated phospho-ERK AlphaScreen | 130,000 tested, 0.41% active; active = well fitted inhibition curve with a large enough effect;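 also: plate controls were stimulated vehicle wells for no effect and unstimulated vehicle basal for full effect; nearly all actives have a fitted effect of over 55% in size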
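EGF-stimulated (25 nM, 5 min) phospho-ERK in HEK293 cells stably expressing V1b, cells pretreated 30 min with compound at 37C. Homogeneous AlphaScreen read on lysates.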
Active calls of the source: *; [ ] = remark or other dose. Potency is read from the fitted curve at half-maximal effect.

SMILES	ERK EGF inh
Cc1nn(-c2ccccc2)c(N2CCCC2)c1/C=N/NC(=O)c1cccc(S(=O)(=O)Nc2ccc(Cl)cc2)c1	-1%
COC(=O)c1ccc(NC(=S)NN2CCCCC2c2cccnc2)cc1 (stereo not given)	9%[57.5 µM]
O=C(/C(=N\Nc1ccc(Br)cc1)Sc1nnnn1-c1ccccc1)c1ccccc1	7%
Cc1ccc(C(=O)N/N=C\c2ccc(-c3ccc(Cl)c(Cl)c3)o2)cn1	18µM*
Cc1cc(C)c(S(=O)(=O)Nc2cccc(/C=C/C(=O)O)c2)c(C)c1	7%
C=CS(=O)(=O)c1ccc(Oc2ccc(S(=O)(=O)C=C)cc2)cc1	13µM*
COc1ccc(-c2csc(NC3=NCCCCC3)n2)cc1	10%
CC12COC3(C(=O)Nc4ccc(Cl)cc4)CC1CCC32C (stereo not given)	0%
CCCCn1c(=O)[nH]c(=O)c2c1nc(-c1ccc3ccccc3c1)n2CC	9%
c1coc(CN(Cc2ccco2)c2ncnc3c2oc2ccccc23)c1	18µM*
Cc1ccc(/C=N/NC(=O)c2ccccc2OCc2cccc(Br)c2)o1	22µM*
COc1ccc(C2CC(=O)Oc3c(C(CCN4CCN(c5ccccc5)CC4)c4ccc(N(C)C)cc4)c(OC)cc(OC)c32)cc1 (stereo not given)	16µM*
Cc1ccc(NC(=O)C(c2ccccc2)N(C)C)cc1Cl (stereo not given)	-7%
CC(=O)Nc1c(O)c2ccccc2[nH]c1=O	2%
COc1cc(C(=O)O)ccc1O	1%
CCSc1ccc(C(=O)Nc2cccc(C)n2)cc1[N+](=O)[O-]	-7%
O=S(=O)(c1ccc2nnn(O)c2c1)N1CCCCC1	-5%
Nc1ccccc1Nc1ccc([N+](=O)[O-])cc1[N+](=O)[O-]	-6%
CC1CC(=O)Nc2ccccc2N1C(=O)CN1CCN(C=O)CC1 (stereo not given)	-3%
CCCCCCCCCCCCCCCC(=O)N[C@H](CN1CCOCC1)[C@H](O)c1ccccc1	-2%
O=C(COc1c(Br)cc(Br)c2cccnc12)Nc1ccccc1F	-9%
CCCOc1ccc(/C=N/Nc2cccc([N+](=O)[O-])c2)c(O)c1	6%
CCN1/C(=C2\C(=O)N(c3ccccc3)N=C2C)C=Cc2cc(C)ccc21	-14%
COC(=O)/C(=C\C(=O)c1ccc([N+](=O)[O-])cc1)Nc1ccc(OC)cc1	13µM*
CCN(CC)S(=O)(=O)c1ccc(Cl)c(NC(=O)COC(=O)c2c(C)noc2C)c1	7%
SMILES	ERK EGF inh
Cn1cc(/C=C2\SC(=O)N(c3ccc(O)cc3)C2=O)c2ccccc21	35µM*
CN=C1S/C(=C\c2ccc(N3CCOCC3)cc2C)C(=O)N1C	0%
O=C(Oc1ccc(Nc2ncnc3ccccc23)cc1)c1cccnc1	28µM*
COc1ccc(-c2cccc(C(=O)Nc3ccccc3C)c2)cc1	6%
CN(C)c1ccc(C(=C2C=CC(=[N+](C)C)C=C2)c2ccc(N(C)C)cc2)cc1	13µM*
O=C(NCc1ccc(Cl)cc1)c1ccc(CSc2nc3ccncc3[nH]2)cc1	19%[57.5 µM]
COc1ccc2[nH]c3c(NCCC4=CCCCC4)ncnc3c2c1	20µM*
COc1ccccc1NS(=O)(=O)c1cc(NC(=S)NCC2CCCO2)ccc1C (stereo not given)	6%
COc1ccccc1N1CCN(/N=C/c2cccc(OC)c2O)CC1	-9%
O=C(Nc1ccc(Cl)c(Cl)c1)c1ccc(Cl)c(Cl)c1	-8%[57.5 µM]
Oc1ccccc1Nc1nc(NCc2ccco2)c2ccccc2n1	32µM*
O=C(c1cc2cc(Br)ccc2s1)N1CCOCC1	4%
Cc1nc2cnc(Nc3ccccc3)nc2n(C)c1=O	-3%
CCC(Oc1ccc2c(=O)c(-c3ccccc3OC)coc2c1)C(=O)OCc1ccccc1 (stereo not given)	7%
Clc1ccc(/C=N/N2CCN(Cc3ccccc3Cl)CC2)cc1	-4%
CC(=O)N(O)CCCCCNC(=O)CCC(=O)N(O)CCCCCNC(=O)CCC(=O)N(O)CCCCCN	9%
O=C(Nc1ccccc1Cl)c1ccc2c(c1)N(Cc1ccc(F)cc1)C(=O)CS2=O (stereo not given)	-1%
Cc1cc(C)nc(Nc2n[nH]c(-c3ccccc3Cl)n2)n1	-6%
CCn1c(Cl)c(C=O)s/c1=N\S(=O)(=O)c1ccccc1	18µM*
COc1ccc(/C=N/NC(=O)c2cccnc2)cc1COc1ccc(NC(C)=O)cc1	1%[57.5 µM]
C=CCN1C(=O)/C(=C\c2cc(Br)c(OCc3ccccn3)c(OC)c2)SC1=S	0%
O=C(NCc1ccco1)c1ccc(Cl)nc1	-6%[57.5 µM]
Cc1ccc(C)c(S(=O)(=O)N=Nc2c(O)[nH]c3ccccc23)c1	5%
COCCNC(=O)c1cnn2c(C(F)F)cc(-c3ccc(C)cc3)nc12	-12%
N#Cc1cccnc1Nc1cccc(Cl)c1	-19%
SMILES	ERK EGF inh
COc1cc(/C=N/Nc2cc(C)nc(NS(=O)(=O)c3ccc(C)cc3)n2)ccc1O	-2%
CCC(=O)Nc1ccc(NC(=S)NC(=O)/C=C/c2ccccc2)cc1	-4%
C/C(=N\NC(=O)c1ccc2nc[nH]c2c1)c1ccc([N+](=O)[O-])cc1	26%[57.5 µM]
Cc1ccc(C(=O)NC(=S)/C=C2\N(C)c3ccccc3C2(C)C)cc1	25µM*
COc1ccc(-c2cn[nH]c2-c2ccc(OCc3ccccc3F)cc2O)cc1OC	32µM*
CCN=C1SC(CC(=O)NC(C)c2ccccc2)C(=O)N1CC (stereo not given)	9%
COc1cc(/C=N/N=C(N)N)ccc1OCc1ccc(Cl)cc1	4%
Cc1cccc(OCC(=O)N2CCN(c3nnc(-c4ccccc4)c4ccccc34)CC2)c1	-10%[57.5 µM]
CC1=NN(c2cccc(C(=O)O)c2)C(=O)/C1=C\C=C\c1ccco1	2%
N/C(CCS(=O)(=O)c1ccc(Cl)cc1)=N\OC(=O)c1ccccc1Cl	-12%[57.5 µM]
CC1CCCC(C)N1/N=C/C=C/c1ccccc1[N+](=O)[O-] (stereo not given)	20µM*
COc1ccc(-c2cc(C(=O)NN)[nH]n2)cc1	1%
O=C(COc1ccccc1[N+](=O)[O-])N/N=C/c1ccc(OC(=O)c2ccco2)cc1	14%
O=C(NCC1CCCO1)/C(=C\c1ccco1)NC(=O)c1ccc(Cl)cc1 (stereo not given)	8%
COc1ccc(/C=N/NC(=O)C(=O)N2CCCC2)cc1OC	9%
COc1cccc(NC(=S)NCc2cccs2)c1	12%
O=C1N/C(=N/N=C/c2ccc(F)cc2)SC1c1ccccc1 (stereo not given)	10%[57.5 µM]
Cc1ccc(S(=O)(=O)N2C(=O)/C(=C3\SC(=S)NC3=O)c3ccccc32)cc1	1%[57.5 µM]
COc1ccc(C(=O)Nc2c(-c3cccs3)c(=O)c3ccccc3n2C)cc1	5.6µM*
COc1ccc(C(=O)/C=C/Nc2ccc([N+](=O)[O-])cc2)cc1	1%
COC(=O)/C=C/C(=O)N1CCN(c2ccccc2)CC1	17%
COc1ccc(/C=C2/SC(=O)N(CC(=O)NCCC(C)C)C2=O)cc1OC	-7%
O=C(CCC(=O)NNc1nc2ccccc2c2nc(-c3ccccc3)nn12)NCCCN1CCOCC1	-4%
COc1ccccc1-c1cn[nH]c1-c1ccc(OCc2ccccc2)cc1O	-10%[57.5 µM]
Cc1ccc(NC(=O)Cc2ccc([N+](=O)[O-])cc2)c(Br)c1	2%
CCN(CC)CCN(Cc1cc2cc(C)ccc2[nH]c1=O)C(=S)Nc1ccccc1	-5%
O=C(Nc1ccc(Cl)c(S(=O)(=O)N2CCOCC2)c1)c1ccc(OCC2CCCO2)cc1 (stereo not given)	14µM*
COc1ccccc1CNc1ncncc1-c1ccccc1C	8%
Cc1c(N=Cc2c(O)n(Cc3ccco3)c(=O)c3ccccc23)c(=O)n(-c2ccccc2)n1C	-2%
